# MCF10A rereplic = DNA re-replication induction in MCF 10a cells | MCF 10A DNA re-replication, Hoechst nuclear intensity, 48 h | Potency, µM (highest dose often 46.1 µM), usual class: activators | 350,000 tested, 2.9% active; note: nearly all actives have a fitted effect of over 50% in size
# Giardia kill = Giardia lamblia killing. Giardia lamblia trophozoite viability. 340,000 tested, 0.15% active. activity change, % at 7.66 µM, hits read low; in the data active = activity change below about -80%; inconclusive = between about -30% and that limit;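 note: parasites exposed to compound for two days anaerobically before the ATP read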
#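 Compounds were tested on trophozoites seeded at 100 cells/well and held 48 hrs at 37 deg C anaerobically. An ATP-based luminescent kit measured the remaining live cells.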
# SW480 rerep = induces DNA re-replication in SW480 colon adenocarcinoma cells | SW480 DNA re-replication, Hoechst DNA content imaging, 48 h | Potency, µM (doses to about 46.1 µM), hits mostly activators | 340,000 tested, 1.8% active | AID 624297; note: nearly all actives have a fitted effect of over 55% in size
#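 Image-based read-out: total Hoechst fluorescence of nuclei (405 nm excitation, 500-530 nm emission), with hits raising the fraction of high-intensity nuclei. SW480 colon cells incubated 48 hr with compounds at 37 C.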
# Vif-A3F inh = blocks the Vif interaction with APOBEC3F. 390,000 tested, 0.2% active. Potency, µM (titrated, usually from 46.1 µM). HeLa A3F-eYFP + Vif (tagged APOBEC3F with the HIV-1 protein that degrades it), YFP fluorescence increase. AID 602313; note: nearly all actives have a fitted effect of over 65% in size
#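 Fluorescence increase (Ex 488/Em 500-530) after overnight compound treatment at 37 deg C flags inhibition of Vif-driven A3F-eYFP loss in stable HeLa A3F-eYFP/Vif cells seeded overnight beforehand.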
# Vif-A3G inh = inhibitors of Vif-APOBEC3G interaction. HeLa A3G-eYFP + Vif (tagged APOBEC3G with the HIV-1 protein that degrades it), YFP fluorescence, overnight. AID 602310. 410,000 tested, 0.076% active. Potency, µM (titrated, usually from 46.1 µM), most hits filed as inhibitors. Q9HC16; note: nearly all actives have a fitted effect of over 60% in size
# Target sequence (Q9HC16 whole entry, looked up): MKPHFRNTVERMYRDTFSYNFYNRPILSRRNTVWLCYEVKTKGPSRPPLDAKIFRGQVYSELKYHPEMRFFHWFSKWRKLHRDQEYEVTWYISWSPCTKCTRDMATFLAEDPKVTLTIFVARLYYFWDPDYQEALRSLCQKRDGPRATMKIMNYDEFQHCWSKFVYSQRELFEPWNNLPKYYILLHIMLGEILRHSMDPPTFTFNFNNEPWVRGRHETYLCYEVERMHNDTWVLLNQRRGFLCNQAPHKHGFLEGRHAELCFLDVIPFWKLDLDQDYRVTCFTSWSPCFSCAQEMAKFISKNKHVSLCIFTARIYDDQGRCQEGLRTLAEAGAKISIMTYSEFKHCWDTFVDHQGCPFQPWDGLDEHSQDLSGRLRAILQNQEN
#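 HeLa cells stably expressing Vif and C-terminally eYFP-tagged A3G, seeded overnight at 37 deg C, then exposed to compound by pintool overnight at 37 deg C. Rise in yellow fluorescence (Ex 488/Em 500-530, Acumen) marks blocked Vif-driven A3G degradation.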
# IL1B secr inh = inhibitors of inflammasome signaling (IL-1 beta secretion); activity change, % at 57.5 µM; THP-1 LPS/ATP IL-1B secretion, AlphaLISA, 16 h; active compounds read low; 360,000 tested, 4.7% active; in the data active = activity change below about -50%; inconclusive = mostly about -30% to -49%
#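 Secreted IL-1B measured by AlphaLISA bead assay after 16 h compound exposure of THP-1 cells; compounds (final up to 57.5 uM) added 1 h before LPS (250 ng/mL) and ATP (1.25 mM) stimulation; lower signal means less secretion.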
# A number is an active result; - = inactive; ? = inconclusive; . = no result given; [ ] = another dose, or the depositor's remark. This is a sample that favours compounds with a hit; in the whole collection about 6.9% have one here. Unless noted, calls come from the whole dose curve; as a rule, active = well fitted curve in the direction sought with a large enough effect; inconclusive = small, poorly fitted or top-dose-only effect, or another doubt; inactive = no such curve, though single readings can be large; an effect the other way counts as inactive or inconclusive.
SMILES,MCF10A rereplic,Giardia kill,SW480 rerep,Vif-A3F inh,Vif-A3G inh,IL1B secr inh
Cc1ccc(NCC(=O)N/N=C/c2cccc(Oc3ccccc3)c2)cc1,?,-,?,-,-,-77.1
Cc1cc(C)n2c(=O)c3ccc(Cl)cc3nc2c1C#N,?,-,?,-,-,-
CCOC(=O)C1CCN(C(c2cccc(F)c2)c2c(O)cc(C)n(CCOC)c2=O)CC1 (stereo not given),.,.,.,-,-,.
CCOc1ccc(NC(=O)CCS(=O)(=O)c2ccc3nc(C)sc3c2)cc1,.,.,.,-,-,.
CCC(=O)N1CCc2cc(Br)cc(S(=O)(=O)CCC(=O)N(CC)Cc3ccccc3)c21,.,.,.,-,-,.
CCOc1ccccc1CN1CCc2nc(N3CCN(c4ccccc4F)CC3)ncc2C1,.,.,.,-,-,.
Cn1c(/C=C/c2ccc(Cl)cc2)c([N+](=O)[O-])c(=O)n(C)c1=O,7.31µM,-,-,-,-,-99.7
CCOC(=O)/C(C#N)=C(C)/C=C1\Sc2ccccc2N1CC,-,-,-,?,-,-
CCCCCOc1ccc(/C=C/c2c([N+](=O)[O-])c(=O)n(C)c(=O)n2C)cc1,?,-,?,-,-,-86.5
COc1ccc(C(C[N+](=O)[O-])c2c(C)[nH]n(-c3ccccc3)c2=O)cc1 (stereo not given),11.6µM,-,?,-,?,-52.1
COc1ccc(C2/C=C\CN(C(=O)C3CC3)C(C)C(=O)N2Cc2ccc(F)cc2)cc1 (stereo not given),.,-,.,.,-,.
COc1cnc(-c2ccccn2)nc1Sc1cccc(Cl)c1,21µM,-,12µM,-,-,-
CCc1nc2ccc(C(=O)NCc3ccc(OC)c(OC)c3)cc2nc1CC,.,.,.,-,-,.
CCCCCCCCCC[n+]1cccc(Br)c1,.,.,.,.,-,.
CC1(C)CC2CC(C)(CN2c2ncnc3ccccc23)C1 (stereo not given),-,-,?,-,-,-82
CC1CCN(C(C(=O)NC2CCCCC2)c2cc3c(cc2[N+](=O)[O-])OCO3)CC1 (stereo not given),-,-,?,-,-,-
O=C(CCCN=C1NS(=O)(=O)c2ccccc21)OCC(=O)c1ccc(F)cc1,-,-,-,-,-,-
COc1ccc(-c2ccc(C3C4C=CCC(C)C4C(=O)N3Cc3ccccc3)c(F)c2)cc1C (stereo not given),.,-,.,.,-,.
Cc1cc(C)c2nc3sc(C(=O)N4CCOCC4)c(N)c3cc2c1,?,-,?,?,?,-
O=C(Nc1ccc(N2CCN(c3ccc(C(F)(F)F)cn3)CC2)nc1)c1cccs1,-,-,?,-,-,-
Nc1ncc(-c2nnnn2-c2ccc(Cl)cc2)c(-c2ccc(Cl)cc2)n1,?,-,2.9µM,-,-,-
O=C1OCC2=C1C(c1ccc3c(c1)OCO3)c1cc3c(cc1O2)OCO3 (stereo not given),8.2µM,-,4.6µM,-,?,-
COc1cccc(-c2nnc(NC(=O)CCS(=O)(=O)c3ccc(C)cc3)o2)c1,?,-,-,?,-,?
Nc1nc2ccc([N+](=O)[O-])cc2[nH]1,-,-,-,-,-,-
CCOc1ccccc1CNC(=O)C1CCN(c2nnc(C)c3c(C)n(-c4ccc(C)cc4)nc23)CC1,23µM,-,?,-,?,-96
SMILES,MCF10A rereplic,Giardia kill,SW480 rerep,Vif-A3F inh,Vif-A3G inh,IL1B secr inh
COc1cnc(-c2ccccn2)nc1Oc1ccc(Cl)cc1,?,-,10µM,-,-,-
COc1ccc(C(=O)Nc2ccccc2[N+](=O)[O-])cc1S(=O)(=O)N1CCOCC1,?,-,18µM,-,-,-62
CC(=O)N1c2ccc(S(=O)(=O)N3CCN(c4ccc(C)cc4C)CC3)cc2CC1C (stereo not given),.,.,.,-,-,.
O=C(CN1CCCCC1)Nc1nc(-c2ccc(Cl)cc2)cs1,?,-,-,-,-,-82
COc1ccc(C(CCN)Cc2ccccc2)cc1 (stereo not given),-,-,-,-,-,-51
CCCCn1c(NCc2ccc3c(c2)OCO3)nc2ccccc21,-,-,-[9.22 µM],-,-,-51

# Screens from PubChem BioAssay.
